Laboratory results reported in ChEMBL document CHEMBL2218924, “A broad activity screen in support of a chemogenomic map for kinase signalling research and drug discovery” (Biochem J, 2013).

Key:
[1] = biological target: T1, Serine/threonine-protein kinase 17A (Homo sapiens) (UniProt Q9UEE5); conditions: at 10 µM
T1 sequence (whole entry): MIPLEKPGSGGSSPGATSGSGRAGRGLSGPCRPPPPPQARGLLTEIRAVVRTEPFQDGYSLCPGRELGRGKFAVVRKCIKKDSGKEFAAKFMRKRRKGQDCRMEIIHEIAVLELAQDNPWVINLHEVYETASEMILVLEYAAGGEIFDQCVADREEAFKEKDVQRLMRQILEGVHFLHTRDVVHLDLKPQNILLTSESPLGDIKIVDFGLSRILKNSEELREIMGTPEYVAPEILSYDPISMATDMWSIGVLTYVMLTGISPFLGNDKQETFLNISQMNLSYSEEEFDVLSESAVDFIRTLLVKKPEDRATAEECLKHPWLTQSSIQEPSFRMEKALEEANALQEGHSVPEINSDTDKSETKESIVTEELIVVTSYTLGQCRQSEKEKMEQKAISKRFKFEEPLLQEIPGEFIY

[2] = biological target: T2, Dual specificity tyrosine-phosphorylation-regulated kinase 2 (Homo sapiens) (UniProt Q92630); conditions: at 1 µM
T2 sequence (whole entry): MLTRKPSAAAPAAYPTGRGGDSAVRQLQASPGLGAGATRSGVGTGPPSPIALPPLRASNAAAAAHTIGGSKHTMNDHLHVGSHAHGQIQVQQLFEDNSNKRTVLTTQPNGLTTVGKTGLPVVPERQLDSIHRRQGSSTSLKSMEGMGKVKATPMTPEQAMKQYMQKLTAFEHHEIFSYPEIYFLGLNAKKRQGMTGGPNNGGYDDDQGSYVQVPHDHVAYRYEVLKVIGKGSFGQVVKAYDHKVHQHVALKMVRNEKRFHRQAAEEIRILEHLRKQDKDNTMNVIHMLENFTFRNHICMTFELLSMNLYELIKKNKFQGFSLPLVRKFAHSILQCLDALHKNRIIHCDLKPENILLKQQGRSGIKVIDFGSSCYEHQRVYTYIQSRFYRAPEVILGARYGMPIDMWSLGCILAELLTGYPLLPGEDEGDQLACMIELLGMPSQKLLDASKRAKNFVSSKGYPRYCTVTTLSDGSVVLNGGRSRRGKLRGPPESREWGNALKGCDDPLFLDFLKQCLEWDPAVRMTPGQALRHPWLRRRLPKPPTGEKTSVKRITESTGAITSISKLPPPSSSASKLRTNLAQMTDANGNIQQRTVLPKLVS

[3] = biological target: T2, Dual specificity tyrosine-phosphorylation-regulated kinase 2 (Homo sapiens); conditions: at 10 µM
[4] = biological target: T3, Ephrin type-A receptor 1 (Homo sapiens) (UniProt P21709); conditions: at 1 µM
T3 sequence (whole entry): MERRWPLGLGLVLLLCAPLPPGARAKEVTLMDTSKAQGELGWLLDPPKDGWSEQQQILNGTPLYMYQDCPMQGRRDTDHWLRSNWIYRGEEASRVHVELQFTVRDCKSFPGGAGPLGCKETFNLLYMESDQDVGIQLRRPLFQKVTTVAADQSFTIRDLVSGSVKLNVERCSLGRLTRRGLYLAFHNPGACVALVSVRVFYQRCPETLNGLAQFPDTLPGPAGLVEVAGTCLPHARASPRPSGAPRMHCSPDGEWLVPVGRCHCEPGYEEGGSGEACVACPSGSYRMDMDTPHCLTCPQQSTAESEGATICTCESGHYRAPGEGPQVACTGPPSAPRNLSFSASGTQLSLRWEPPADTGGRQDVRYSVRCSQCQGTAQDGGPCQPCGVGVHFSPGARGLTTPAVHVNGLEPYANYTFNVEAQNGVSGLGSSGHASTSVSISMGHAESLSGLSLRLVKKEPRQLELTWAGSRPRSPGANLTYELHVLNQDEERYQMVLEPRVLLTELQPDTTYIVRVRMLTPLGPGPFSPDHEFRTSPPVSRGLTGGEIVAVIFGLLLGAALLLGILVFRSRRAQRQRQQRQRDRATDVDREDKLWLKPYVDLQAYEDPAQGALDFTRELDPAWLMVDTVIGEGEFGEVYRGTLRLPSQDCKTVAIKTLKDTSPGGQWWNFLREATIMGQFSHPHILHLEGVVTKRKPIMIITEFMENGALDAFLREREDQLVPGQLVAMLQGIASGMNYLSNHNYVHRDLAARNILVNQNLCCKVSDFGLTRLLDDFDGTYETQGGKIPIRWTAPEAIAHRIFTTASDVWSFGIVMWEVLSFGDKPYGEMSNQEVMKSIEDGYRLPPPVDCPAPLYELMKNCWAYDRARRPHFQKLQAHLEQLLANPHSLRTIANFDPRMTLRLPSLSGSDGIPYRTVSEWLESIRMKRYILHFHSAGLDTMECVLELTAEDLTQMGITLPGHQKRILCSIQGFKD

[5] = biological target: T3, Ephrin type-A receptor 1 (Homo sapiens); conditions: at 10 µM
[6] = biological target: Ephrin type-A receptor 2 (Homo sapiens) (UniProt P29317); conditions: at 1 µM
[7] = biological target: Ephrin type-A receptor 2 (Homo sapiens) (UniProt P29317); conditions: at 10 µM
[8] = biological target: T4, Ephrin type-A receptor 3 (Homo sapiens) (UniProt P29320); conditions: at 1 µM
T4 sequence (whole entry): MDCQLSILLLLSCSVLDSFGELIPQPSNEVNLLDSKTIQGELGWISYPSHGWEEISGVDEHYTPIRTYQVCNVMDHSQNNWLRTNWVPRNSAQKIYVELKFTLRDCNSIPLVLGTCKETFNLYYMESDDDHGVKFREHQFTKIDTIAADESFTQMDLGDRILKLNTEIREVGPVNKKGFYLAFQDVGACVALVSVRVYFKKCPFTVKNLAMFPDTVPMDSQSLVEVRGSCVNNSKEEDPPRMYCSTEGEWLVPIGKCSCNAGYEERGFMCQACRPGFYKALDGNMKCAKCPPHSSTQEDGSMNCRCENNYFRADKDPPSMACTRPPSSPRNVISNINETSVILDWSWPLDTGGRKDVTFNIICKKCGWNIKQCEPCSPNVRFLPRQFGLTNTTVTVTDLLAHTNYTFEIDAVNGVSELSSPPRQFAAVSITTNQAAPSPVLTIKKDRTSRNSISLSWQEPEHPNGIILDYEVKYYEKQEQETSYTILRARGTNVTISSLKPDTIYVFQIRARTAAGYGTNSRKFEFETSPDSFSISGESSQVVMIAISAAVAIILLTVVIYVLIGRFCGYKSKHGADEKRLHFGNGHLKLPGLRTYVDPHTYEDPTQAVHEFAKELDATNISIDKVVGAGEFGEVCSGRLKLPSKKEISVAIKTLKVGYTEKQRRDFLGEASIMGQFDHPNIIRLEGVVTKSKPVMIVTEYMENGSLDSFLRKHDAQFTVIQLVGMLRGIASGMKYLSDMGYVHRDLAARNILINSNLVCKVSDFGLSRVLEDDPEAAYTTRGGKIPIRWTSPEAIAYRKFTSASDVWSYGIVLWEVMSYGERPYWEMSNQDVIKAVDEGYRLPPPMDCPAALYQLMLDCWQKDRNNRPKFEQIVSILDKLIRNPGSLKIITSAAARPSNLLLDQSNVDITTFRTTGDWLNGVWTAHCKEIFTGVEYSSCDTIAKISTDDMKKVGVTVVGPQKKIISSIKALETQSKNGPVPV

[9] = biological target: T4, Ephrin type-A receptor 3 (Homo sapiens); conditions: at 10 µM
[10] = biological target: Ephrin type-A receptor 4 (Homo sapiens) (UniProt P54764); conditions: at 1 µM
[11] = biological target: Ephrin type-A receptor 4 (Homo sapiens) (UniProt P54764); conditions: at 10 µM
[12] = biological target: Ephrin type-A receptor 5 (Homo sapiens) (UniProt P54756); conditions: at 1 µM
[13] = biological target: Ephrin type-A receptor 5 (Homo sapiens) (UniProt P54756); conditions: at 10 µM
[14] = biological target: Ephrin type-A receptor 7 (Homo sapiens) (UniProt Q15375); conditions: at 1 µM
[15] = biological target: Ephrin type-A receptor 7 (Homo sapiens) (UniProt Q15375); conditions: at 10 µM
[16] = biological target: T5, Ephrin type-A receptor 8 (Homo sapiens) (UniProt P29322); conditions: at 1 µM
T5 sequence (whole entry): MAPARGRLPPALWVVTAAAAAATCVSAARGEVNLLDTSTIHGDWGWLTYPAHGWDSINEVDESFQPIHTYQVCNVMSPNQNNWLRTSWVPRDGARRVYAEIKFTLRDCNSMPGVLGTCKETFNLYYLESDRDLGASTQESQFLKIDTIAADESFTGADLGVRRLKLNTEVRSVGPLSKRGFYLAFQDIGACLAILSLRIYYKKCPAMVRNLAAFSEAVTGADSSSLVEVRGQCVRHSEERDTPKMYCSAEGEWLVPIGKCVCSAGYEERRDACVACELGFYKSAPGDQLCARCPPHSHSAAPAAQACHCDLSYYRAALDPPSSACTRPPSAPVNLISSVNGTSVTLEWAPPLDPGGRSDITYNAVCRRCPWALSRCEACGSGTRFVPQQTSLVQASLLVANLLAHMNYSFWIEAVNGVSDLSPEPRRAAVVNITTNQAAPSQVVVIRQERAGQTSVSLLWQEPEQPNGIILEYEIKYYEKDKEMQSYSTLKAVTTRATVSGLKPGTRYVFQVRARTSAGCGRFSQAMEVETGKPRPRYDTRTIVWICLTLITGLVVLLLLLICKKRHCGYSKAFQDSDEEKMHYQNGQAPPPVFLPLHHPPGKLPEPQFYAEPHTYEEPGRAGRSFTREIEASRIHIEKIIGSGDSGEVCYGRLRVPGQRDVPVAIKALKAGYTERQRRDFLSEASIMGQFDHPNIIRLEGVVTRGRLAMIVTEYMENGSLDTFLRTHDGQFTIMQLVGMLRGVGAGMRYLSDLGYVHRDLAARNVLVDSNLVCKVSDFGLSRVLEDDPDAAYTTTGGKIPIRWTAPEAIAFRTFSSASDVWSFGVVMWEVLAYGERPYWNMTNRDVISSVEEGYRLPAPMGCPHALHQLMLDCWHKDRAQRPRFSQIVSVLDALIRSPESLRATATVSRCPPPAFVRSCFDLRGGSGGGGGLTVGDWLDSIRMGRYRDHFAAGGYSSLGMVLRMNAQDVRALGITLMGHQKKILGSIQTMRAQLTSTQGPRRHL

[17] = biological target: T5, Ephrin type-A receptor 8 (Homo sapiens); conditions: at 10 µM
[18] = biological target: T6, Ephrin type-B receptor 1 (Homo sapiens) (UniProt P54762); conditions: at 1 µM
T6 sequence (whole entry): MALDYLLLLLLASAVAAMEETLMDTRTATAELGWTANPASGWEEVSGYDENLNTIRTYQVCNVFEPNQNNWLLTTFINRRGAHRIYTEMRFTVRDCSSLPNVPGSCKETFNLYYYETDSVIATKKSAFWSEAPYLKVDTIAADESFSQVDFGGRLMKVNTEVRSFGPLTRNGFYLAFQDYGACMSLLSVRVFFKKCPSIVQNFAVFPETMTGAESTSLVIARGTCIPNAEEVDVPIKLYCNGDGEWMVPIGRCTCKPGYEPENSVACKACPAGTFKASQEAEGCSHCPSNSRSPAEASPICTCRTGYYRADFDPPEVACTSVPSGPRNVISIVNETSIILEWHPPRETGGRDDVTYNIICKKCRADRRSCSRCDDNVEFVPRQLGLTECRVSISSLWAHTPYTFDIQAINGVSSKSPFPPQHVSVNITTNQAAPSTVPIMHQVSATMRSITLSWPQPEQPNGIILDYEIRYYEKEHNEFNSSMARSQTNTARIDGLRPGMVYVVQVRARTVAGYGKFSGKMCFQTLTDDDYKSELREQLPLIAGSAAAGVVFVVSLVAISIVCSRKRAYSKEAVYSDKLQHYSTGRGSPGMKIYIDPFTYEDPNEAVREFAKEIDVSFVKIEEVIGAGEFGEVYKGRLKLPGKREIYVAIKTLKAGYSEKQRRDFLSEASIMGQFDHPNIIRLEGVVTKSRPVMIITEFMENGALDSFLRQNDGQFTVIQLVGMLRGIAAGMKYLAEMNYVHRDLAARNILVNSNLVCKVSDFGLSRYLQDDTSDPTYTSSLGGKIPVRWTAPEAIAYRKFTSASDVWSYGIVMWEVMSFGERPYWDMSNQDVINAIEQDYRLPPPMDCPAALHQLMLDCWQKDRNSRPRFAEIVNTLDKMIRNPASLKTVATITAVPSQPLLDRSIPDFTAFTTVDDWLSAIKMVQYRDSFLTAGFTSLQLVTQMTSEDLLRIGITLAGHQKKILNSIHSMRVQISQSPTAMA

[19] = biological target: Epidermal growth factor receptor (Homo sapiens) (UniProt P00533); conditions: at 1 µM
[20] = biological target: Epidermal growth factor receptor (Homo sapiens) (UniProt P00533); conditions: at 10 µM

Sequence of Ephrin type-A receptor 4 (Homo sapiens) (P54764 whole entry): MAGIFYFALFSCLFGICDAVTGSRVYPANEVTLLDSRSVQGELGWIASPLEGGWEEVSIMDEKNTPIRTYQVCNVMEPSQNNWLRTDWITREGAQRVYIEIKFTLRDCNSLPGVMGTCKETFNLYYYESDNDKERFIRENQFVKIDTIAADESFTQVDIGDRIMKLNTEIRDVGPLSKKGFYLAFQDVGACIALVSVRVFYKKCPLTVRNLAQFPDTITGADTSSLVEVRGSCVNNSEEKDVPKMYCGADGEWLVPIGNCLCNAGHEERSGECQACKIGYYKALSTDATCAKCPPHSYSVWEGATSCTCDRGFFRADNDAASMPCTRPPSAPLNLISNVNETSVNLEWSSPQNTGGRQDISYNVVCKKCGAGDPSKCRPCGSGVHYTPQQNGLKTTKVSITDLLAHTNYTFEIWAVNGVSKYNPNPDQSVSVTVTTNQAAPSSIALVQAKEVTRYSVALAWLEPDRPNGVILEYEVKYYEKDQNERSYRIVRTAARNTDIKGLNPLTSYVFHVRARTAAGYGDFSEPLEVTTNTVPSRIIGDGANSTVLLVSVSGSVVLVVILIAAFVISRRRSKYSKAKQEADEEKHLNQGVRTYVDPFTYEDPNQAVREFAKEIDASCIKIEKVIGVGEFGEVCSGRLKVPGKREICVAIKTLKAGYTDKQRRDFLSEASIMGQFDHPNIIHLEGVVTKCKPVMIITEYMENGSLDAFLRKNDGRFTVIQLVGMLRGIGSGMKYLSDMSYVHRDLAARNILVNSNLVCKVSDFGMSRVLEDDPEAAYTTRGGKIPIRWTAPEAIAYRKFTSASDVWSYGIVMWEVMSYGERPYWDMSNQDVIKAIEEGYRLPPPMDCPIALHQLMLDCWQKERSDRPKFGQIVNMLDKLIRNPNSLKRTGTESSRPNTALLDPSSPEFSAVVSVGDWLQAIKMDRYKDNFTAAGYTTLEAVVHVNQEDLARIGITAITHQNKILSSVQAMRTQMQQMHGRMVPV
Sequence of Ephrin type-A receptor 7 (Homo sapiens) (Q15375 28-998 limits assumed): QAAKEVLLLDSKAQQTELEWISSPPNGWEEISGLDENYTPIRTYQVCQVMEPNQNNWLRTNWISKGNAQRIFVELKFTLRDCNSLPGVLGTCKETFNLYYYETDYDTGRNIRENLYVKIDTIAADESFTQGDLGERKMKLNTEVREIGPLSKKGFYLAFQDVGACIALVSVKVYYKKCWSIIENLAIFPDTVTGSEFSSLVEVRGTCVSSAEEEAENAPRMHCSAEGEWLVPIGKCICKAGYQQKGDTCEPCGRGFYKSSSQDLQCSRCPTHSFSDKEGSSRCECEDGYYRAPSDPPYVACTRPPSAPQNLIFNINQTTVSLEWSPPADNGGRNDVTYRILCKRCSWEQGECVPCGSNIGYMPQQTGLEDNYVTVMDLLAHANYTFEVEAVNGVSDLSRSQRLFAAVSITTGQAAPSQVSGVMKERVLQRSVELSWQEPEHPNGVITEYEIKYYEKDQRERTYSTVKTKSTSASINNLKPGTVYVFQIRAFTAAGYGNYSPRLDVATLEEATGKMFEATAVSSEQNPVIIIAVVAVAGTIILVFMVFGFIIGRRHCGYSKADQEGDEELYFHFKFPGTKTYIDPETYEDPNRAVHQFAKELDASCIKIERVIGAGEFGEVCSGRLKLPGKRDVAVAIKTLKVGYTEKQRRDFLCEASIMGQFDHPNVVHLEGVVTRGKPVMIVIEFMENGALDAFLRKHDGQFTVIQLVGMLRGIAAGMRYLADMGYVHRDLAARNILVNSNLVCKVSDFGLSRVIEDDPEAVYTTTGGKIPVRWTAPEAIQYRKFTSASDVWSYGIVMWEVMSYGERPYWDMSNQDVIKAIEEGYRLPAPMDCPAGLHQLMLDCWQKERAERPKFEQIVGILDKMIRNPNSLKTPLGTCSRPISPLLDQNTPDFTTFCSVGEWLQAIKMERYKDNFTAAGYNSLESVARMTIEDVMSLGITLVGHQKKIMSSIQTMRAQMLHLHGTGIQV
Sequence of Ephrin type-A receptor 2 (Homo sapiens) (P29317 whole entry): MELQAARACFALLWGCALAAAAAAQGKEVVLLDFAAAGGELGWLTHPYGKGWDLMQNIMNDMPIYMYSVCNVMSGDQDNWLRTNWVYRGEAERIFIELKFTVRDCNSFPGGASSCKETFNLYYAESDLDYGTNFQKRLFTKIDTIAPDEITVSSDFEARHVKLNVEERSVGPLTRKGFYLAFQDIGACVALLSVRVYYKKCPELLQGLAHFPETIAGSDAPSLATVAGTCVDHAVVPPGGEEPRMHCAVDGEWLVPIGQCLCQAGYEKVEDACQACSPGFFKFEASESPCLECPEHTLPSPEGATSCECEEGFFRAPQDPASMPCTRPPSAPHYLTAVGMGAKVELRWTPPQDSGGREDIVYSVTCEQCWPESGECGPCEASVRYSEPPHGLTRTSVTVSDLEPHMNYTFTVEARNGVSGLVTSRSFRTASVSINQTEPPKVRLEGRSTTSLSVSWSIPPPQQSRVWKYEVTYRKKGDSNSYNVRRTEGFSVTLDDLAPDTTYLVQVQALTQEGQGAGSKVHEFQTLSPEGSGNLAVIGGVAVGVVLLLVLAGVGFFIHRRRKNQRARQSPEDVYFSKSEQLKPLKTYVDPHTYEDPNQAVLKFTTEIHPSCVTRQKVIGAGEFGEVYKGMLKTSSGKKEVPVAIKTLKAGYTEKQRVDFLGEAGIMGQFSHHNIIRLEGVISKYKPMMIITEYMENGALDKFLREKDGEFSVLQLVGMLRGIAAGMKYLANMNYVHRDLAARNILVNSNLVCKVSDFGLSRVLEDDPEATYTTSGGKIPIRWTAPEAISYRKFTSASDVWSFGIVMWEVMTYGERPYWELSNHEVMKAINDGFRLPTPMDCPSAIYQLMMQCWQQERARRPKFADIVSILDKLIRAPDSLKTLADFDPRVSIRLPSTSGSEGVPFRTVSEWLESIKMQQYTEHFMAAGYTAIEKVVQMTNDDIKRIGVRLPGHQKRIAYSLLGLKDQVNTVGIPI
Sequence of Ephrin type-A receptor 5 (Homo sapiens) (P54756 whole entry): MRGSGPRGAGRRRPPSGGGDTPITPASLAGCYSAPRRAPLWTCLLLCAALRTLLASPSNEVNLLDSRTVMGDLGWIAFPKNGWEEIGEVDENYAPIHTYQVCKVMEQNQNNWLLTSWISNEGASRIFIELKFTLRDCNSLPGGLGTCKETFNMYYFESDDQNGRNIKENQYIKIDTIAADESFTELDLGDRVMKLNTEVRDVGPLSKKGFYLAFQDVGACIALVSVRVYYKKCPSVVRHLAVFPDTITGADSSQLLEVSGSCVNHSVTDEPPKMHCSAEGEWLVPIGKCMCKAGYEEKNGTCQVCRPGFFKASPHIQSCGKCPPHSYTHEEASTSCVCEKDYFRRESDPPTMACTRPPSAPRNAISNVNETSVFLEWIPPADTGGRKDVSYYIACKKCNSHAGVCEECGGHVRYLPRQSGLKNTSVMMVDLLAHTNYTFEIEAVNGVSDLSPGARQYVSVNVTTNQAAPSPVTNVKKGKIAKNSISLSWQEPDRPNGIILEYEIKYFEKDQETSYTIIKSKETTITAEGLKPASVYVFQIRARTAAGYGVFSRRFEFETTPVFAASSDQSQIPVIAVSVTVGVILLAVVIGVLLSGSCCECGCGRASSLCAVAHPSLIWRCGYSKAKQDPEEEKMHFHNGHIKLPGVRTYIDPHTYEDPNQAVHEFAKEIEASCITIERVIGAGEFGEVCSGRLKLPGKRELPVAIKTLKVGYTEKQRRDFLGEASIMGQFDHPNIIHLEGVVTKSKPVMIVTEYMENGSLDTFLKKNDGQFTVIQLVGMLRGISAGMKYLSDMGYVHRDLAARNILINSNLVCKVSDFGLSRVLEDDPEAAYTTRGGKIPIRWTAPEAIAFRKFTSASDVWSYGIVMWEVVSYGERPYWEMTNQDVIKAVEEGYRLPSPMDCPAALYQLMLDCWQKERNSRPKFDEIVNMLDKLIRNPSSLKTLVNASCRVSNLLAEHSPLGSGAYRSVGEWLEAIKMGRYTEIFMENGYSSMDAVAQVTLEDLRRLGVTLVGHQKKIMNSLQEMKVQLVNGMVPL

Compound | residual activity [1] | residual activity [2] | residual activity [3] | residual activity [4] | residual activity [5] | residual activity [6] | residual activity [7] | residual activity [8] | residual activity [9] | residual activity [10] | residual activity [11] | residual activity [12] | residual activity [13] | residual activity [14] | residual activity [15] | residual activity [16] | residual activity [17] | residual activity [18] | residual activity [19] | residual activity [20]
COc1cc2ncnc(Nc3ccc(O)c(Br)c3)c2cc1OC | 18% | 48% | 10% | 35% | 8% | 90% | 30% | 79% | 20% | 89% | 41% | 74% | 21% | 34% | 7% | 70% | 28% | 62% | – | –
Nc1cccc(-c2cc3c(Oc4cccc(O)c4)ncnc3[nH]2)c1 | 32% | 89% | 62% | 2% | -1% | 30% | 2% | 4% | 0% | 48% | 4% | 24% | 2% | 64% | 15% | 30% | 6% | 7% | – | –
CCOc1cc2ncnc(Nc3cccc(Br)c3)c2cc1OCC | 60% | 92% | 58% | 32% | 4% | 85% | 18% | 81% | 22% | 86% | 31% | 50% | 9% | 48% | 7% | 54% | 20% | 48% | -5% | -4%
